# Assay results as given in PubChem BioAssay (EPA / NIEHS).
# Results filed as inconclusive are left out. Calls of active or inactive are those of the source. How the source made its calls: active means hit-call score of the fitted dose curve at least 0.9, where 1 is the maximum; inconclusive means response in the unintended direction; inactive means score below 0.9.
# Key:
# [1] = target: human Caspase 5 (CASP5), CASP5 (gene 838) (UniProt P51878); test: NVS_ENZ_hCASP5: NovaScreen (NVS) Enzymatic Assay for human Caspase 5 (CASP5) (AID 2283137)
# Procedure, shortened: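 Loss of fluorescent signal versus DMSO scored for E. coli-derived human CASP5 cleaving a fluorescent substrate, 2 h post-dosing; compounds first tested at 25 uM in duplicate, hits rerun in concentration series with 50 uM top concentration.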
# [2] = target: human Dual Specificity Protein Phosphatase 3 (DUSP3), DUSP3 (gene 1845) (UniProt P51452); test: NVS_ENZ_hDUSP3: NovaScreen (NVS) Enzymatic Assay for human Dual Specificity Protein Phosphatase 3 (DUSP3) (AID 2283152);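 further: phosphatase activity of recombinant human DUSP3 on a fluorogenic substrate without cells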
# Procedure, shortened: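 Cell-free fluorescence-intensity enzyme activity assay with recombinant protein and substrate; loss of signal fitted relative to DMSO baseline. Primary screen in duplicate at 25 uM, actives then run in concentration series; measured 0 h after dosing.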
# [3] = target: human Ephrin type-A Receptor 1 (EphA1), EPHA1 (gene 2041) (UniProt P21709); test: NVS_ENZ_hEphA1: NovaScreen (NVS) Enzymatic Assay for human Ephrin type-A Receptor 1 (EphA1) (AID 2283158);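 further: activity is signal loss versus DMSO meaning EphA1 kinase inhibition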
# Procedure, shortened: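 Cell-free kinase activity with recombinant protein, 1 hour after dosing; product separated by electrophoretic mobility shift, fluorescence read. Primary screen at 25 uM in duplicate; hits run as concentration-response up to 50 uM, relative to DMSO.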
# [4] = target: Cytochrome P450 2C19 (Homo sapiens) (UniProt P33261); test: NVS_ADME_hCYP2C19: NovaScreen (NVS) CYP450-related Enzyme Activity (ADME) Assay for human CYP2C19 (AID 2283113);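 further: potency for inhibition seen as loss of fluorescent signal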
# Procedure, shortened: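 Cell-free recombinant human CYP2C19 from insect cells, fluorescent substrate; activity read by fluorescence intensity 1 h after dosing. Primary screen in duplicate at 10 uM; actives retested in concentration series. Signal loss versus acetonitrile negative control.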
# [5] = target: rat CYP2C11, Cyp2c11 (gene 29277) (UniProt P08683); test: NVS_ADME_rCYP2C11: NovaScreen (NVS) CYP450-related Enzyme Activity (ADME) Assay for rat CYP2C11 (AID 2283118)
# Procedure, shortened: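 Screened first at 10 uM in duplicate, hits followed by concentration-response. Recombinant rat enzyme activity monitored by fluorescence 0.33 h post-dosing, normalised to acetonitrile negative control.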
# [6] = target: human Matrix Metalloproteinase-9 (MMP9), MMP9 (gene 4318) (UniProt P14780); test: NVS_ENZ_hMMP9: NovaScreen (NVS) Enzymatic Assay for human Matrix Metalloproteinase-9 (MMP9) (AID 2283190);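 further: cell-free recombinant MMP9 protease activity read by fluorescent substrate signal; active means inhibition seen as loss of fluorescence signal versus DMSO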
# Procedure, shortened: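 Screening concentration 25 uM, duplicate wells, then dose series for confirmation. Cell-free enzymatic reaction measured by fluorescence intensity 1 h post-dosing; decreased signal versus DMSO taken as activity.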
# [7] = target: Cytochrome P450 3A4 (Homo sapiens) (UniProt P08684); test: NVS_ADME_hCYP3A4: NovaScreen (NVS) CYP450-related Enzyme Activity (ADME) Assay for human CYP3A4 (AID 2283110)
# Procedure, shortened: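 Recombinant CYP3A4 from insect cells, fluorescence enzyme read-out, 0.33 h after chemical addition. Acetonitrile = negative control/baseline. Primary HTS: 10 uM in duplicate; actives re-tested in concentration series.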
# [8] = target: human Phosphoinositide 3-kinase alpha (PI3Ka), PIK3CA (gene 5290) (UniProt P42336); test: NVS_ENZ_hPI3Ka: NovaScreen (NVS) Enzymatic Assay for human Phosphoinositide 3-kinase alpha (PI3Ka) (AID 2283196)
# Procedure, shortened: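 Duplicate single-point screen (25 uM), then singleton dose-response (max 50 uM) for compounds meeting the threshold. Cell-free kinase reaction, 1 h; fluorescent mobility-shift readout.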
# [9] = target: human CYP2D6, CYP2D6 (gene 1565) (UniProt P10635); test: NVS_ADME_hCYP2D6: NovaScreen (NVS) CYP450-related Enzyme Activity (ADME) Assay for human CYP2D6 (AID 2283107)
# Procedure, shortened: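 Cell-free assay using recombinant human CYP2D6 expressed in insect cells, with a fluorogenic substrate read after 1 h. Primary screen in duplicate at 10 uM; actives followed up in concentration series. Loss of signal fitted relative to acetonitrile.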
# [10] = target: human Esterase Plasma (ES), BCHE (gene 590) (UniProt P06276); test: NVS_ENZ_hES: NovaScreen (NVS) Enzymatic Assay for human Esterase Plasma (ES) (AID 2283157)
# Procedure, shortened: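 Human plasma-derived enzyme, cell-free, colorimetric readout at 0.25 h. Primary screen 25 uM in duplicate; hits (e.g. ≥30% inhibition) rerun singleton up to 50 uM. DMSO = negative control/baseline.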
# [11] = target: guinea pig Opioid, Kappa 1 Receptor (OpiateK), OPRK1 (gene 100135587) (UniProt P41144); test: NVS_GPCR_gOpiateK: NovaScreen (NVS) G Protein-Coupled Receptor Assay for guinea pig Opioid, Kappa 1 Receptor (OpiateK) (AID 2283252);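 further: radioligand displacement from kappa opioid receptor in guinea pig cerebellar membranes; active means reduced radioligand binding relative to DMSO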
# Procedure, shortened: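 Cell-free tissue prep: guinea pig cerebellar membranes, radioligand displacement, 2 h incubation. Readout: filtration plus scintillation counting. Primary single-point 25 uM duplicate; actives retested in concentration series; DMSO negative control.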
# [12] = target: human Phosphodiesterase 10 (PDE10), PDE10A (gene 10846) (UniProt Q9Y233); test: NVS_ENZ_hPDE10: NovaScreen (NVS) Enzymatic Assay for human Phosphodiesterase 10 (PDE10) (AID 2283195)
# Procedure, shortened: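 Biochemical single-readout PDE10A assay, cell-free, extracted protein. Compounds first screened at 25 uM in duplicate, hits then titrated to 50 uM max. Activity measured after 1 h; loss-of-signal fitted against DMSO negative control.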
# Sequence of human Ephrin type-A Receptor 1 (EphA1), EPHA1 (gene 2041) (P21709 whole entry, looked up): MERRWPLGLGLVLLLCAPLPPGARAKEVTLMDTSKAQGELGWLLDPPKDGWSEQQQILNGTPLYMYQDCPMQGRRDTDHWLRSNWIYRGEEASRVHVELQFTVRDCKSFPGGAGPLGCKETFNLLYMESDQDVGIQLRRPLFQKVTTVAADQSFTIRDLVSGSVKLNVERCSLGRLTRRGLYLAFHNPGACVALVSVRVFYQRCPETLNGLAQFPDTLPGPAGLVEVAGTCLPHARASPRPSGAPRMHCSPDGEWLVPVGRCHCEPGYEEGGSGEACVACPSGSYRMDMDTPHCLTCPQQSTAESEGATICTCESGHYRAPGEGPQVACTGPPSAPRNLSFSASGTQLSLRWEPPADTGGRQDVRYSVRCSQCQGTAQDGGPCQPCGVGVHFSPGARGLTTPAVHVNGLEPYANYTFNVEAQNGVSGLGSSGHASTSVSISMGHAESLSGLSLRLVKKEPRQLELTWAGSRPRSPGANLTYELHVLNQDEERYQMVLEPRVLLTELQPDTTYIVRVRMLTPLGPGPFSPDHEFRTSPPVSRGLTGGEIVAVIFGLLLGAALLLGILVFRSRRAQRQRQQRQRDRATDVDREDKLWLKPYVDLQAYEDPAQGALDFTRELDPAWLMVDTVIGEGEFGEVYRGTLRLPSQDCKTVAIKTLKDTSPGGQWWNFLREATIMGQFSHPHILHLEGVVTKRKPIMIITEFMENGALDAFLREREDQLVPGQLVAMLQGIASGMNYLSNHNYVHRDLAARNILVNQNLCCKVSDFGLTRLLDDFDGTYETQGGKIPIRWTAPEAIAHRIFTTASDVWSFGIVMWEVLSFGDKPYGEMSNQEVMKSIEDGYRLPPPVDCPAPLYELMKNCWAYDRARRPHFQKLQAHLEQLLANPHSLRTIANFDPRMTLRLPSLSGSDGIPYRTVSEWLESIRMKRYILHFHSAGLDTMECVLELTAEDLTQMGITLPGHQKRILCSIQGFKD
# Sequence of human CYP2D6, CYP2D6 (gene 1565) (P10635 whole entry, looked up): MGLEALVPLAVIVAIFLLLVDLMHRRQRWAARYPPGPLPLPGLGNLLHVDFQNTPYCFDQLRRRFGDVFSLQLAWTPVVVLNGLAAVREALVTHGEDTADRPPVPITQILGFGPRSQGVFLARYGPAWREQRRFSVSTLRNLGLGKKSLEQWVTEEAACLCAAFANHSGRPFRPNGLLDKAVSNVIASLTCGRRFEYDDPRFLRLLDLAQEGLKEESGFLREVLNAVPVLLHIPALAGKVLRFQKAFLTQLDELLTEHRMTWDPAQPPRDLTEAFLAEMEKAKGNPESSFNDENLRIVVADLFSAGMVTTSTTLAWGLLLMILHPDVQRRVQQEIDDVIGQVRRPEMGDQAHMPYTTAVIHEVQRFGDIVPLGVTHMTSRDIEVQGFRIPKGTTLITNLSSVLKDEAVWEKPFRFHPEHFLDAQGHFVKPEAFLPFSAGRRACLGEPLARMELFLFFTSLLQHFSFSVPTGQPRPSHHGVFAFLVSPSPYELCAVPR
# Sequence of human Dual Specificity Protein Phosphatase 3 (DUSP3), DUSP3 (gene 1845) (P51452 whole entry, looked up): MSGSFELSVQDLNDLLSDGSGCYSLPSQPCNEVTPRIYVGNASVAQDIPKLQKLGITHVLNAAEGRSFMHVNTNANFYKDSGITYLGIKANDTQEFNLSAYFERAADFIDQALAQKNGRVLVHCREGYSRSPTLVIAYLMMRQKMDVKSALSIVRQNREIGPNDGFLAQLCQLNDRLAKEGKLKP
# Sequence of human Phosphodiesterase 10 (PDE10), PDE10A (gene 10846) (Q9Y233 whole entry, looked up): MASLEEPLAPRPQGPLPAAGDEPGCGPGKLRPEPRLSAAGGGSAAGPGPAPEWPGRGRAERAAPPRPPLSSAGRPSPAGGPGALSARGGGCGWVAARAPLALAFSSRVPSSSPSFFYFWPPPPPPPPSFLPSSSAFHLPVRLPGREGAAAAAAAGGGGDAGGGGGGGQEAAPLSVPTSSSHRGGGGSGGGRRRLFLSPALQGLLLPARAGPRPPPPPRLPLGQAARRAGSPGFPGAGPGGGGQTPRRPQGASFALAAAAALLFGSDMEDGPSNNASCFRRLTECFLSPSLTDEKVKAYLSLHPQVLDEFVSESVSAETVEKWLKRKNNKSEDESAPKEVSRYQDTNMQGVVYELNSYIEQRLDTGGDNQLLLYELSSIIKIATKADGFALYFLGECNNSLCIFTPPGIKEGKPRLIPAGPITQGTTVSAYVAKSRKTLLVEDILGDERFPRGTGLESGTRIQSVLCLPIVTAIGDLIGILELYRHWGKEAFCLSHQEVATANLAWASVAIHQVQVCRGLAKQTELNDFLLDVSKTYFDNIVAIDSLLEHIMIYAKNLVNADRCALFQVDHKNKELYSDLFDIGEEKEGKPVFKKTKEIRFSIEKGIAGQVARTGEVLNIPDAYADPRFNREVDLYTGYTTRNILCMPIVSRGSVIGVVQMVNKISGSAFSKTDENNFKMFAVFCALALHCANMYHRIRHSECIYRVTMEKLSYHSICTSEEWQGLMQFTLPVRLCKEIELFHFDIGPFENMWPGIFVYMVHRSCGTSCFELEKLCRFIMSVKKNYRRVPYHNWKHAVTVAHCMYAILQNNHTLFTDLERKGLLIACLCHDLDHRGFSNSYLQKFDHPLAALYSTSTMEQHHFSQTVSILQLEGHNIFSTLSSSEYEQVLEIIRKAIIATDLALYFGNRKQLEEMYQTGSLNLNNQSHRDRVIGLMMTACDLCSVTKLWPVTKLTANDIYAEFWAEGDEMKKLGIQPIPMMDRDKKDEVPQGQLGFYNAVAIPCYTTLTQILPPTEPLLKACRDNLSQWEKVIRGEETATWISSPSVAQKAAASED
# Sequence of human Phosphoinositide 3-kinase alpha (PI3Ka), PIK3CA (gene 5290) (P42336 whole entry, looked up): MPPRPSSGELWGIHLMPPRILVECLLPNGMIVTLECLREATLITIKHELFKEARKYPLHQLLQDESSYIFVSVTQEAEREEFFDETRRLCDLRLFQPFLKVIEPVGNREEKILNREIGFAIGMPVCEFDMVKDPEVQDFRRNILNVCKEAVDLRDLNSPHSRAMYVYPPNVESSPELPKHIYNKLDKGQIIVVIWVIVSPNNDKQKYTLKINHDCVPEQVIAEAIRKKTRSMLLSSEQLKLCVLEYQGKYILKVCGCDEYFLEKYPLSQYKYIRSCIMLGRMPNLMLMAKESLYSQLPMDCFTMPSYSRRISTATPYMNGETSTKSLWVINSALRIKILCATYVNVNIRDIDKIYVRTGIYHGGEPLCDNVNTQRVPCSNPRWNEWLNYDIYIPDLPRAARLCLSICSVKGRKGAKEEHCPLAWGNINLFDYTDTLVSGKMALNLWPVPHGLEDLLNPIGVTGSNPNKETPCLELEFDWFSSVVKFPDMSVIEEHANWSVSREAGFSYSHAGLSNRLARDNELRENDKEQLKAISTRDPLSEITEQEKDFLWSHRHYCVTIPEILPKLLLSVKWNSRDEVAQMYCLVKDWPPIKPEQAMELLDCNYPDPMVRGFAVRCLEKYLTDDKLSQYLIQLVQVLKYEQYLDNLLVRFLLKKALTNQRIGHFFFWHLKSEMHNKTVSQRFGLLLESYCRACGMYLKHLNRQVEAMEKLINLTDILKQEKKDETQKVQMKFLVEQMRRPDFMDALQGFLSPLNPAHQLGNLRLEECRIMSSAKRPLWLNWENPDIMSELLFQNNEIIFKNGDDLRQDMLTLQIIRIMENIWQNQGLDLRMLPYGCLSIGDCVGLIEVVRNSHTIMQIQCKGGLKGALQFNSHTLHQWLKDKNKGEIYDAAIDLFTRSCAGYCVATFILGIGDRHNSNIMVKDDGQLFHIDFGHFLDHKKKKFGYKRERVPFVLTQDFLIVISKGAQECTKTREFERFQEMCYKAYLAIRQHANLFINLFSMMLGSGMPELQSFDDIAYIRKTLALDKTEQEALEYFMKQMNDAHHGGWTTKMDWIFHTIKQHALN
# Sequence of human Matrix Metalloproteinase-9 (MMP9), MMP9 (gene 4318) (P14780 whole entry, looked up): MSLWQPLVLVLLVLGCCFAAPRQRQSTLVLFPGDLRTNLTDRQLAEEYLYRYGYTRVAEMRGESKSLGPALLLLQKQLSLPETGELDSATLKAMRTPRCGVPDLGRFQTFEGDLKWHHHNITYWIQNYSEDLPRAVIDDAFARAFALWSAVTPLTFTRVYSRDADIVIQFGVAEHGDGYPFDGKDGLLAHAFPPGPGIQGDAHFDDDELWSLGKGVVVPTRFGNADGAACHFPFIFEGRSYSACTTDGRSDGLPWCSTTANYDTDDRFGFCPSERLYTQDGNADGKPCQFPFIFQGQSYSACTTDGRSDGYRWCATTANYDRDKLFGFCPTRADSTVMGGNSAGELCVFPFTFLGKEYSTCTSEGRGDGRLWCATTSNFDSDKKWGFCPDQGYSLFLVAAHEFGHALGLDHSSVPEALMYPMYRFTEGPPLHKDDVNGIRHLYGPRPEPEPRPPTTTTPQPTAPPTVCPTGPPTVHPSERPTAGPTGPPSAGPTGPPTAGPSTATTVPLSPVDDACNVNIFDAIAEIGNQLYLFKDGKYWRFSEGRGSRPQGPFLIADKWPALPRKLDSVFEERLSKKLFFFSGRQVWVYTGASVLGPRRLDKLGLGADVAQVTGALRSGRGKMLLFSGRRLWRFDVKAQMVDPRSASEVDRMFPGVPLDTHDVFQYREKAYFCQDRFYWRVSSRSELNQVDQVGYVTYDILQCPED
# Sequence of human Caspase 5 (CASP5), CASP5 (gene 838) (P51878 whole entry, looked up): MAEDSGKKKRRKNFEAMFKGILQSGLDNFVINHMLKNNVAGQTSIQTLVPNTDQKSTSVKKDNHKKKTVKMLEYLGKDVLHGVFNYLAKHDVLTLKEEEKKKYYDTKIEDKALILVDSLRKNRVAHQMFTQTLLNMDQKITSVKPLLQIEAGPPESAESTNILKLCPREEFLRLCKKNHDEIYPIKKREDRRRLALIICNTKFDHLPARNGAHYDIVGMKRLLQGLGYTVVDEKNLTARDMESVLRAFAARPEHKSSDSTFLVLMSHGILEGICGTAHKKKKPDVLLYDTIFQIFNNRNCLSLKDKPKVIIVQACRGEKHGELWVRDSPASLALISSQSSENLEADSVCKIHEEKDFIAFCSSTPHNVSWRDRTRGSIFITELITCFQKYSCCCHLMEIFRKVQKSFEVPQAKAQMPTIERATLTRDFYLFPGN
compound,measurement,setting,value
CCOC(=O)/C=C\C(=O)OCC,outcome,[1],inactive
same,AC50,[2],14.7 µM (active)
CC=C(C)C(C)=O,outcome,[3],inactive
CCOC(=O)C1=NOC(c2ccccc2)(c2ccccc2)C1,AC50,[4],1.8 µM (active)
same,outcome,[5],inactive
same,outcome,[1],inactive
same,AC50,[6],2.32 µM (active)
C=CC(=O)OCC(C)OCC(C)OCC(C)OC(=O)C=C (centres undefined),outcome,[7],inactive
same,outcome,[3],inactive
same,outcome,[8],inactive
CC(C)[N+](C)(CCOC(=O)C1c2ccccc2Oc2ccccc21)C(C)C,AC50,[9],0.741 µM (active)
same,AC50,[10],2.02 µM (active)
same,AC50,[11],11.1 µM (active)
Cc1cc(C)n(CO)n1,outcome,[9],inactive
same,AC50,[4],4.01 µM (active)
Fc1ccc(Br)cc1,outcome,[1],inactive
same,AC50,[2],13.7 µM (active)
same,outcome,[10],inactive
CC=C(C)C=CC=C(C)C,outcome,[3],inactive
same,AC50,[6],4.96 µM (active)
same,outcome,[12],inactive
same,AC50,[8],0.976 µM (active)
c1ccc2sc(SSN3CCOCC3)nc2c1,AC50,[4],0.01 µM (active)
same,AC50,[2],1.39 µM (active)
CC1=C(O)C(=O)C(C)O1 (centres undefined),outcome,[7],inactive
same,outcome,[3],inactive
C=CC(=O)OCCCCCCCC(C)C,AC50,[4],1.67 µM (active)
same,outcome,[3],inactive
C=C(C)OC(C)=O,outcome,[3],inactive
same,AC50,[6],9.44 µM (active)
CO[Si](CCCS)(OC)OC,AC50,[1],25 µM (active)
same,AC50,[6],12.4 µM (active)
same,AC50,[8],39 µM (active)
CCc1occc(=O)c1O,AC50,[9],3.97 µM (active)
same,AC50,[6],6.98 µM (active)
CCCCOCCOCCOC(C)=O,outcome,[3],inactive
same,AC50,[6],1.23 µM (active)
same,outcome,[12],inactive
same,outcome,[8],inactive
CC(=O)CC(=O)Nc1ccccc1C,outcome,[3],inactive
O=C(Oc1ccccc1)c1ccccc1C(=O)Oc1ccccc1,outcome,[3],inactive
same,AC50,[6],9.17 µM (active)
CCCCCC1=CCCC1=O,outcome,[3],inactive
same,outcome,[12],inactive
